Results taken from PubChem BioAssay (NCI).
The panel holds about 83,000 compounds, 20% with a hit somewhere; the sample as a whole holds those more often.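 Testing used 96-well plates and a 48-hour single-concentration exposure. Example: -40 means 40% of the starting cells died.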 Values without a mark were called inactive. Calls of active or inactive are those of the source. Rule for the calls: active = growth percent below 10; inactive = the rest.

Key:
Test in all cases: NCI-60 one-dose screen, 48 h (100 = growth as untreated, 0 = no growth, -100 = all killed)
[1] = test system: NCI-H23 lung; settings: 10 µM unless noted
[2] = test system: NCI-H226 lung; settings: 10 µM unless noted
[3] = test system: NCI-H322M lung; settings: 10 µM unless noted
[4] = test system: HOP-62 NSCLC; settings: 10 µM unless noted
[5] = test system: NCI-H460 lung; settings: 10 µM unless noted
[6] = test system: NCI-H522 lung; settings: 10 µM unless noted
[7] = test system: A549/ATCC NSCLC; settings: 10 µM unless noted
[8] = test system: 786-0 renal; settings: 10 µM unless noted
[9] = test system: COLO 205 colon; settings: 10 µM unless noted
[10] = test system: DU-145 prostate; settings: 10 µM unless noted
[11] = test system: K-562 leukemia; settings: 10 µM unless noted
[12] = test system: MALME-3M melanoma; settings: 10 µM unless noted
[13] = test system: MDA-MB-231 breast; settings: 10 µM unless noted
[14] = test system: RXF 393 renal; settings: 10 µM unless noted
[15] = test system: SF-268 CNS; settings: 10 µM unless noted
[16] = test system: SF-295 CNS; settings: 10 µM unless noted
[17] = test system: SF-539 CNS; settings: 10 µM unless noted
[18] = test system: UACC-257 melanoma; settings: 10 µM unless noted
[19] = test system: M14 melanoma; settings: 10 µM unless noted
[20] = test system: HOP-92 NSCLC; settings: 10 µM

CC(=O)c1cc(C(=O)N2c3ccccc3Sc3ccccc32)n2ccc3ccccc3c12
growth [1]: 62.8%
growth [2]: 45.4%
growth [3]: 61.8%
growth [4]: 42.4%
growth [5]: 30%
growth [6]: -38% (active)
growth [7]: 50.3%
growth [8]: 38.4%
growth [9]: 36.3%
growth [10]: 53%
growth [11]: 20.1%
growth [12]: 49.6%
growth [13]: 76.7%
growth [14]: 31.7%
growth [15]: 54.1%
growth [16]: 18.8%
growth [17]: 29.5%
growth [18]: 57.4%
growth [19]: 33.1%

C=C(C)[C@@H]1CC[C@]2(COC)CC[C@]3(C)[C@H](CC[C@@H]4[C@@]5(C)CCCNC(C)(C)[C@@H]5CC[C@]43C)[C@@H]12
growth [1]: 59.6%
growth [2]: 74.1%
growth [3]: 82.6%
growth [4]: 71.1%
growth [5]: -30% (active)
growth [20]: 74.9%
growth [7]: 39%
growth [8]: 31.4%
growth [9]: -49.2% (active)
growth [10]: 57.9%
growth [11]: -47.7% (active)
growth [12]: -4.67% (active)
growth [13]: 62.8%
growth [14]: -4.43% (active)
growth [15]: 78.9%
growth [16]: 58.3%
growth [17]: 51.7%
growth [18]: 13.3%
growth [19]: -39.4% (active)

O=C(Nc1ccc2c(ccn2Cc2ccccn2)c1)c1ccnnc1
growth [1]: 94.6%
growth [2]: 87.3%
growth [3]: 98.5%
growth [4]: 76.4%
growth [5]: 104%
growth [20]: 87.6%
growth [8]: 86%
growth [9]: 110%
growth [10]: 89.1%
growth [11]: 99.6%
growth [12]: 103%
growth [13]: 71.1%
growth [14]: 59.3%
growth [15]: 81.9%
growth [16]: 94.7%
growth [17]: 97.7%
growth [18]: 106%
growth [19]: 99.7%

CCc1cccc2c3c(sc12)C(c1ccc(OC)cc1)C(C#N)=C(/N=C/c1ccc(Cl)cc1)O3 (stereo not given)
growth [1]: 19.9%
growth [2]: 41.2%
growth [3]: 55.1%
growth [4]: 33.8%
growth [5]: 11.5%
growth [6]: -40.4% (active)
growth [7]: 41.5%
growth [8]: 39.3%
growth [9]: -18.9% (active)
growth [10]: 18.8%
growth [11]: 11.1%
growth [12]: 48.3%
growth [13]: 40.3%
growth [14]: -11.4% (active)
growth [15]: 60%
growth [16]: 6.9% (active)
growth [17]: 1.2% (active)
growth [18]: 72%
growth [19]: 4.74% (active)

Cc1cc(C)n(C(=O)c2sc(=S)n(-c3ccccc3)c2N=Nc2c(N)n[nH]c2N)n1
growth [1]: 104%
growth [2]: 102%
growth [3]: 101%
growth [4]: 103%
growth [5]: 108%
growth [6]: 93.2%
growth [7]: 102%
growth [8]: 111%
growth [9]: 109%
growth [10]: 110%
growth [11]: 105%
growth [12]: 73.9%
growth [13]: 89.2%
growth [14]: 116%
growth [15]: 104%
growth [16]: 104%
growth [17]: 99.1%
growth [18]: 106%

NS(=O)(=O)c1ccc(Nc2cc(-c3ccccc3)nc(SCC(=O)c3ccccc3)n2)cc1
growth [1]: 92.5%
growth [2]: 92.8%
growth [3]: 90.4%
growth [4]: 106%
growth [5]: 103%
growth [6]: 98.6%
growth [7]: 98.8%
growth [8]: 96.9%
growth [9]: 116%
growth [10]: 103%
growth [11]: 98.1%
growth [12]: 93%
growth [13]: 92.9%
growth [14]: 94.9%
growth [15]: 97.1%
growth [16]: 99.6%
growth [17]: 101%
growth [18]: 99%
growth [19]: 98.4%

COCCNc1ccc2ncc(C#Cc3cncc(C(=O)Nc4ccc(CN5CCN(C)CC5)c(C(F)(F)F)c4)c3)n2n1
growth [1]: -49.6% (active)
growth [2]: -45.9% (active)
growth [3]: -23% (active)
growth [4]: -48.3% (active)
growth [5]: -82.5% (active)
growth [6]: -76.3% (active)
growth [7]: 3.12% (active)
growth [8]: -64.1% (active)
growth [9]: -83.1% (active)
growth [10]: -32.4% (active)
growth [11]: 1.22% (active)
growth [12]: -69.7% (active)
growth [13]: -15% (active)
growth [14]: -84.3% (active)
growth [15]: -55% (active)
growth [16]: -13.9% (active)
growth [17]: -77% (active)
growth [18]: -46.4% (active)
growth [19]: -86.2% (active)

CC1(C)[C@@H](O)CC[C@]2(C)[C@H]3CC[C@@H]4[C@H]5[C@H](C(=O)/C=C\c6ccc([N+](=O)[O-])cc6)CC[C@]5(O)CC[C@@]4(C)[C@]3(C)CC[C@@H]12
growth [1]: 50.2%
growth [2]: -2.45% (active)
growth [3]: 90.8%
growth [4]: 86.9%
growth [5]: 51.8%
growth [20]: 82.7%
growth [7]: 61.8%
growth [8]: 56.8%
growth [9]: 106%
growth [10]: 58%
growth [11]: 27.3%
growth [12]: 66.6%
growth [13]: 46.2%
growth [14]: -7.82% (active)
growth [15]: 63.9%
growth [16]: 79.5%
growth [17]: 51.8%
growth [18]: 70.3%
growth [19]: 42.6%

CNC(=O)c1cc(-n2ccc3cc(NC(=O)Nc4ccc(N5CCOCC5)c(C(F)(F)F)c4)ccc32)ccn1
growth [1]: 50.4%
growth [2]: 73.6%
growth [3]: 75.5%
growth [4]: 55.7%
growth [5]: 34.3%
growth [20]: 56%
growth [7]: 36.4%
growth [8]: 13.6%
growth [9]: 26.4%
growth [10]: 54.9%
growth [11]: 4.09% (active)
growth [12]: 82%
growth [13]: 45.4%
growth [14]: -27.5% (active)
growth [15]: 72.6%
growth [16]: 12.3%
growth [17]: 23.3%
growth [18]: 56.8%
growth [19]: 23.6%

Cn1cc(-c2nnc(N)nc2-c2c[nH]c3ccc(F)cc23)c2cc(F)ccc21
growth [1]: 83%
growth [2]: 91.6%
growth [3]: 74%
growth [4]: 58.7%
growth [5]: 30.9%
growth [6]: 57.5%
growth [7]: 82.2%
growth [8]: 90%
growth [9]: 84.2%
growth [10]: 88.2%
growth [11]: 48.6%
growth [12]: 77.7%
growth [13]: 78.3%
growth [14]: 98.7%
growth [15]: 74.4%
growth [16]: 59.4%
growth [17]: 95.4%
growth [18]: 121%
growth [19]: 73.3%

CC[C@@H](CO)Nc1ccc2ncc(C#Cc3cncc(C(=O)Nc4ccc(CN5CCN(C)CC5)c(C(F)(F)F)c4)c3)n2n1
growth [1]: -71.5% (active)
growth [2]: -39.4% (active)
growth [3]: -30.1% (active)
growth [4]: -71.7% (active)
growth [5]: -88.8% (active)
growth [6]: -76.1% (active)
growth [7]: -35.3% (active)
growth [8]: -96.8% (active)
growth [9]: -87.2% (active)
growth [10]: -82.4% (active)
growth [11]: 0.898% (active)
growth [12]: -82.2% (active)
growth [13]: -58.3% (active)
growth [14]: -96.2% (active)
growth [15]: -60.4% (active)
growth [16]: -84.7% (active)
growth [17]: -82.1% (active)
growth [18]: -84.8% (active)
growth [19]: -92% (active)

O=C(CSc1nc2ccccc2c(=O)n1-c1ccccc1)Nc1cccc(C(=O)/C=C/c2ccccc2)c1
growth [1]: 102%
growth [2]: 83.1%
growth [3]: 102%
growth [4]: 99%
growth [5]: 91.6%
growth [6]: 92%
growth [7]: 80.1%
growth [8]: 98.5%
growth [9]: 106%
growth [10]: 94.8%
growth [11]: 70.1%
growth [12]: 101%
growth [13]: 94.3%
growth [14]: 83.1%
growth [15]: 94.8%
growth [16]: 98%
growth [17]: 98.8%
growth [18]: 99.8%
growth [19]: 97.5%

CCNC(=O)N1CCc2cc(OC)c(OCCc3ccc(OC)nc3)cc2C1c1ccc(C)cc1C (stereo not given)
growth [1]: 13%
growth [2]: 33.2%
growth [3]: 38%
growth [4]: 21.8%
growth [5]: 1.74% (active)
growth [6]: -34% (active)
growth [7]: 4.74% (active)
growth [8]: 6.15% (active)
growth [9]: 7.67% (active)
growth [10]: 12%
growth [11]: 11%
growth [12]: 51.5%
growth [13]: 15%
growth [14]: 2.44% (active)
growth [15]: 20.7%
growth [16]: 7.92% (active)
growth [17]: 5.2% (active)
growth [18]: 41.9%
growth [19]: 12.9%

O=C1[C@H]2Cc3c([nH]c4ccccc34)[C@@H](c3ccc(Br)cc3)N2C(=O)CN1C1CCN(CC2CCCCC2)CC1
growth [1]: -81.3% (active)
growth [2]: -3.54% (active)
growth [3]: 16.2%
growth [4]: 10.8%
growth [5]: -85.7% (active)
growth [20]: -59.4% (active)
growth [8]: -94.6% (active)
growth [9]: -90.6% (active)
growth [10]: -49.7% (active)
growth [11]: -63.7% (active)
growth [12]: -82.3% (active)
growth [13]: -94.8% (active)
growth [14]: -96% (active)
growth [15]: 22.2%
growth [16]: -61.5% (active)
growth [17]: -89.3% (active)
growth [18]: -60.2% (active)
growth [19]: -77.2% (active)

COc1ccc(S(=O)(=O)NCCCNc2nccc(-c3cn(C(C)(C)C)nc3-c3ccc(Cl)c(OC)c3)n2)cc1
growth [1]: 87.7%
growth [2]: 73.6%
growth [3]: 82.5%
growth [4]: 63.3%
growth [5]: 84.9%
growth [20]: 69.4%
growth [7]: 64.4%
growth [8]: 79.7%
growth [9]: 105%
growth [10]: 72.3%
growth [11]: 59.7%
growth [12]: 92.7%
growth [13]: 43.8%
growth [14]: -0.734% (active)
growth [15]: 57.9%
growth [16]: 91.2%
growth [17]: 89.8%
growth [18]: 104%
growth [19]: 92.8%

O=[N+]([O-])c1cc(/C=N/Nc2nc(N/N=C/c3ccc(Cl)c([N+](=O)[O-])c3)nc(N3CCCCC3)n2)ccc1Cl
growth [1]: 81.8%
growth [2]: 61.4%
growth [3]: 71.3%
growth [4]: 43.7%
growth [5]: 98.7%
growth [6]: 51.9%
growth [7]: 111%
growth [8]: 109%
growth [9]: 100%
growth [10]: 29.6%
growth [11]: 31.7%
growth [12]: 101%
growth [13]: 48.3%
growth [14]: 99.9%
growth [15]: 64.9%
growth [16]: 93.2%
growth [17]: 36.3%
growth [18]: 51.1%
